The supplement of paper PMC4466140

Target: AgAbp1
Assay: SPOT peptide array binding signal intensity (averaged, normalized) (arbitrary units (background-subtracted, floor 0; scale differs between SH3 domains)); higher = stronger binding of the SH3 domain to the peptide
Method in brief: (§1)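 E. coli BL21(DE3) was used to express GST-fused SH3 domains from four yeast species, which were then purified on glutathione Sepharose. These were incubated at 10 μg/ml in TBS-based blocking buffer overnight at 4°C on cellulose membranes carrying synthetic 15-mer peptides, in which cysteines were replaced by serines. Binding signal is the replicate average of normalized, background-subtracted spot intensity, in arbitrary units that differ between domains.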

Binder	SPOT peptide array binding signal intensity
RRASLFPRDPKRLRP	89.5

Target: AgBbc1
Assay: as above
Method in brief: as §1

Binder	SPOT peptide array binding signal intensity
RRASLFPRDPKRLRP	87.5

Target: AgBem1-D1
Assay: as above
Method in brief: as §1

Binder	SPOT peptide array binding signal intensity
RRASLFPRDPKRLRP	169

Target: AgBzz1-D1
Assay: as above
Method in brief: as §1

Binder	SPOT peptide array binding signal intensity
RRASLFPRDPKRLRP	87

Target: AgBzz1-D2
Assay: as above
Method in brief: as §1

Binder	SPOT peptide array binding signal intensity
RRASLFPRDPKRLRP	49

Target: AgCyk3
Assay: as above
Method in brief: as §1

Binder	SPOT peptide array binding signal intensity
RRASLFPRDPKRLRP	3

Target: AgFus1
Assay: as above
Method in brief: as §1

Binder	SPOT peptide array binding signal intensity
RRASLFPRDPKRLRP	223

Target: AgHof1
Assay: as above
Method in brief: as §1

Binder	SPOT peptide array binding signal intensity
RRASLFPRDPKRLRP	22.2

Target: AgHse1
Assay: as above
Method in brief: as §1

Binder	SPOT peptide array binding signal intensity
RRASLFPRDPKRLRP	1070

Target: AgLsb1
Assay: as above
Method in brief: as §1

Binder	SPOT peptide array binding signal intensity
RRASLFPRDPKRLRP	1

Target: AgLsb4
Assay: as above
Method in brief: as §1

Binder	SPOT peptide array binding signal intensity
RRASLFPRDPKRLRP	112

Target: AgMyo5
Assay: as above
Method in brief: as §1

Binder	SPOT peptide array binding signal intensity
RRASLFPRDPKRLRP	2.5

Target: AgNbp2
Assay: as above
Method in brief: as §1

Binder	SPOT peptide array binding signal intensity
RRASLFPRDPKRLRP	107

Target: AgRvs167
Assay: as above
Method in brief: as §1

Binder	SPOT peptide array binding signal intensity
RRASLFPRDPKRLRP	0.5

Target: AgSho1
Assay: as above
Method in brief: as §1

Binder	SPOT peptide array binding signal intensity
RRASLFPRDPKRLRP	67.5

Target: AgSla1-D1-D2
Assay: as above
Method in brief: as §1

Binder	SPOT peptide array binding signal intensity
RRASLFPRDPKRLRP	116

Target: AgSla1-D3
Assay: as above
Method in brief: as §1

Binder	SPOT peptide array binding signal intensity
RRASLFPRDPKRLRP	7.5

Target: CaAbp1-D1
Assay: as above
Method in brief: as §1

Binder	SPOT peptide array binding signal intensity
RRASLFPRDPKRLRP	520

Target: CaAbp1-D2
Assay: as above
Method in brief: as §1

Binder	SPOT peptide array binding signal intensity
RRASLFPRDPKRLRP	362

Target: CaBbc1
Assay: as above
Method in brief: as §1

Binder	SPOT peptide array binding signal intensity
RRASLFPRDPKRLRP	304

Target: CaBem1-D1
Assay: as above
Method in brief: as §1

Binder	SPOT peptide array binding signal intensity
RRASLFPRDPKRLRP	83

Target: CaBzz1-D1
Assay: as above
Method in brief: as §1

Binder	SPOT peptide array binding signal intensity
RRASLFPRDPKRLRP	131

Target: CaBzz1-D2
Assay: as above
Method in brief: as §1

Binder	SPOT peptide array binding signal intensity
RRASLFPRDPKRLRP	128

Target: CaCyk3
Assay: as above
Method in brief: as §1

Binder	SPOT peptide array binding signal intensity
RRASLFPRDPKRLRP	39

Target: CaFus1
Assay: as above
Method in brief: as §1

Binder	SPOT peptide array binding signal intensity
RRASLFPRDPKRLRP	724

Target: CaHof1
Assay: as above
Method in brief: as §1

Binder	SPOT peptide array binding signal intensity
RRASLFPRDPKRLRP	1.5

Target: CaHse1
Assay: as above
Method in brief: as §1

Binder	SPOT peptide array binding signal intensity
RRASLFPRDPKRLRP	13.2

Target: CaLsb1
Assay: as above
Method in brief: as §1

Binder	SPOT peptide array binding signal intensity
RRASLFPRDPKRLRP	0.25

Target: CaLsb4
Assay: as above
Method in brief: as §1

Binder	SPOT peptide array binding signal intensity
RRASLFPRDPKRLRP	58.5

Target: CaMyo5
Assay: as above
Method in brief: as §1

Binder	SPOT peptide array binding signal intensity
RRASLFPRDPKRLRP	4.5

Target: CaNbp2
Assay: as above
Method in brief: as §1

Binder	SPOT peptide array binding signal intensity
RRASLFPRDPKRLRP	464

Target: CaRvs167
Assay: as above
Method in brief: as §1

Binder	SPOT peptide array binding signal intensity
RRASLFPRDPKRLRP	8.67

Target: CaRvs167-3
Assay: as above
Method in brief: as §1

Binder	SPOT peptide array binding signal intensity
RRASLFPRDPKRLRP	80.2

Target: CaSho1
Assay: as above
Method in brief: as §1

Binder	SPOT peptide array binding signal intensity
RRASLFPRDPKRLRP	430

Target: CaSla1-D1-D2
Assay: as above
Method in brief: as §1

Binder	SPOT peptide array binding signal intensity
RRASLFPRDPKRLRP	87.5

Target: CaSla1-D3
Assay: as above
Method in brief: as §1

Binder	SPOT peptide array binding signal intensity
RRASLFPRDPKRLRP	≤ 0

Target: ScAbp1
Assay: as above
Method in brief: as §1

Binder	SPOT peptide array binding signal intensity
RRASLFPRDPKRLRP	284

Target: ScBbc1
Assay: as above
Method in brief: as §1

Binder	SPOT peptide array binding signal intensity
RRASLFPRDPKRLRP	18.2

Target: ScBem1-D1
Assay: as above
Method in brief: as §1

Binder	SPOT peptide array binding signal intensity
RRASLFPRDPKRLRP	173

Target: ScBzz1-D1
Assay: as above
Method in brief: as §1

Binder	SPOT peptide array binding signal intensity
RRASLFPRDPKRLRP	30.5

Target: ScBzz1-D2
Assay: as above
Method in brief: as §1

Binder	SPOT peptide array binding signal intensity
RRASLFPRDPKRLRP	104

Target: ScCyk3
Assay: as above
Method in brief: as §1

Binder	SPOT peptide array binding signal intensity
RRASLFPRDPKRLRP	108

Target: ScFus1
Assay: as above
Method in brief: as §1

Binder	SPOT peptide array binding signal intensity
RRASLFPRDPKRLRP	282

Target: ScHof1
Assay: as above
Method in brief: as §1

Binder	SPOT peptide array binding signal intensity
RRASLFPRDPKRLRP	4

Target: ScHse1
Assay: as above
Method in brief: as §1

Binder	SPOT peptide array binding signal intensity
RRASLFPRDPKRLRP	1890

Target: ScLsb1
Assay: as above
Method in brief: as §1

Binder	SPOT peptide array binding signal intensity
RRASLFPRDPKRLRP	14.5

Target: ScLsb2
Assay: as above
Method in brief: as §1

Binder	SPOT peptide array binding signal intensity
RRASLFPRDPKRLRP	1

Target: ScLsb3
Assay: as above
Method in brief: as §1

Binder	SPOT peptide array binding signal intensity
RRASLFPRDPKRLRP	248

Target: ScLsb4
Assay: as above
Method in brief: as §1

Binder	SPOT peptide array binding signal intensity
RRASLFPRDPKRLRP	4.5

Target: ScMyo3
Assay: as above
Method in brief: as §1

Binder	SPOT peptide array binding signal intensity
RRASLFPRDPKRLRP	0.5

Target: ScMyo5
Assay: as above
Method in brief: as §1

Binder	SPOT peptide array binding signal intensity
RRASLFPRDPKRLRP	2

Target: ScNbp2
Assay: as above
Method in brief: as §1

Binder	SPOT peptide array binding signal intensity
RRASLFPRDPKRLRP	308

Target: ScPex13
Assay: as above
Method in brief: as §1

Binder	SPOT peptide array binding signal intensity
RRASLFPRDPKRLRP	≤ 0

Target: ScRvs167
Assay: as above
Method in brief: as §1

Binder	SPOT peptide array binding signal intensity
RRASLFPRDPKRLRP	16.3

Target: ScSho1
Assay: as above
Method in brief: as §1

Binder	SPOT peptide array binding signal intensity
RRASLFPRDPKRLRP	992

Target: ScSla1-D1-D2
Assay: as above
Method in brief: as §1

Binder	SPOT peptide array binding signal intensity
RRASLFPRDPKRLRP	1000

Target: ScSla1-D3
Assay: as above
Method in brief: as §1

Binder	SPOT peptide array binding signal intensity
RRASLFPRDPKRLRP	20

Target: SpAbp1-D1
Assay: as above
Method in brief: as §1

Binder	SPOT peptide array binding signal intensity
RRASLFPRDPKRLRP	152

Target: SpBbc1
Assay: as above
Method in brief: as §1

Binder	SPOT peptide array binding signal intensity
RRASLFPRDPKRLRP	7

Target: SpBzz1-D1
Assay: as above
Method in brief: as §1

Binder	SPOT peptide array binding signal intensity
RRASLFPRDPKRLRP	609
